Shown are actives, neighbours in structure and some others; about 28% of the full set was active somewhere.
Mac1 fbg inh = blocks human CD11b/CD18 adhesion to fibrinogen | K562 CD11b/CD18 adhesion to fibrinogen, ATPlite luminescence; Mn2+ added to activate the integrin | inhibition, % at 10 µM | 93,000 tested, 0.54% active | AID 1497;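 active = primary inhibition of 50% or more at 10 µM, then 40% or more on retest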
CYP2C9 activ = increases human cytochrome P450 2C9 activity; P11712; 96,000 tested, 1.4% active; recombinant CYP2C9, luciferin-H conversion, luminescence; hits give high values; factor 1 = untreated enzyme, 0 = blocked; activation factor at 5 µM;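 active = activation factor of 2 or more for CYP2C9 at a 5 µM dose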;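 note: 0 = sulfaphenazole-blocked wells and 1 = vehicle-only wells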
Mac1 fbg enh = CD11b/CD18-fibrinogen binding enhancement; K562 CD11b/CD18 adhesion to fibrinogen, ATPlite luminescence; AID 1499; 93,000 tested, 0.07% active; activation, % at 10 µM; P05107+P11215;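 active = 10 µM primary screen giving 50% or more activity, confirmed by 40% or more on retest at that dose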
CYP2C19 inh = blocks human cytochrome P450 2C19 | P33261 | CYP2C19 Supersomes, luciferin-H EGE luminescence, 30 min | inhibition, % at 5 µM | 96,000 tested, 21% active;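 active = CYP2C19 inhibition above a set limit at 5 µM in the primary screen, cut at about 50% in these data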;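 note: plate controls were negative control wells for no effect and 2.5 mM tranylcypromine positive control for full effect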
Target sequence (P33261 whole entry, looked up): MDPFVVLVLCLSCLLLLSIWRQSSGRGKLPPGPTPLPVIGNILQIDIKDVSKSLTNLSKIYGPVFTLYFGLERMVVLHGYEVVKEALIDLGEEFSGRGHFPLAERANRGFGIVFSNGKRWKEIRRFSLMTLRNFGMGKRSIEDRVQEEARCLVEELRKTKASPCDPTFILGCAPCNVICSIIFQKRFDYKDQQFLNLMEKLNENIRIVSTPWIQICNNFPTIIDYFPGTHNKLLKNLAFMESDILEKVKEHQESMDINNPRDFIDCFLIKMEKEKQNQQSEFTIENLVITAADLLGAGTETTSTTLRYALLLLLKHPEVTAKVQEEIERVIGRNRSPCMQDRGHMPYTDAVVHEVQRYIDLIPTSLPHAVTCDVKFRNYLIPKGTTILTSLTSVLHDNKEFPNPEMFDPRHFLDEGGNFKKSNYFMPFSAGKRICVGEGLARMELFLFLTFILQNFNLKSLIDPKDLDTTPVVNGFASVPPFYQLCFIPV
CYP2C19 act = activators of human cytochrome P450 2C19; 96,000 tested, under 10 active; activation factor at 5 µM; recombinant CYP2C19, luciferin-H EGE luminescence; hits give high values; 0 = fully inhibited enzyme, 1 = untreated enzyme;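 active = activation factor of at least 2 at 5 µM in the primary screen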;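 note: 0 = wells with 2.5 mM tranylcypromine and 1 = vehicle-only wells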
CYP2C9 inh = human CYP2C9 inhibition; CYP2C9 Supersomes, luciferin-H conversion, luminescence; inhibition, % at 5 µM; 96,000 tested, 20% active; AID 777;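 active = blocking of liver enzyme CYP2C9 beyond about 50% at 5 µM, limit read from the data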
* marks the source's active call; other numbers are inactive results; nt = no result given.

SMILES | Mac1 fbg inh | CYP2C9 activ | Mac1 fbg enh | CYP2C19 inh | CYP2C19 act | CYP2C9 inh
CCCC(=O)N1CCN(c2ccc(NC(=O)c3cc4ccccc4o3)cc2Cl)CC1 | 73 | 0.2 | -6 | 81* | 0.2 | 82*
CC1CC(C)CN(CC(C)(C)NS(=O)(=O)c2ccc(Cl)cc2)C1 (stereo not drawn) | 6 | 0.4 | -2 | 76* | 0.2 | 56*
CCOc1ccc(C(=O)NCC(=O)OCc2ccc(F)cc2Cl)cc1 | 10 | nt | -1 | nt | nt | nt
CCCNC(=O)c1c[nH]c2ccc(S(=O)(=O)N(C)c3ccc(OCC)cc3)cc2c1=O | 44 | 0.2 | 1 | 45 | 0.6 | 83*
Cc1cc(Cl)cc(C)c1OCCCCn1ccnc1 | 2 | 0 | 1 | 100* | 0 | 96*
Nc1nnc(C(c2ccccc2)c2ccccc2)s1 | 1 | 0.7 | 2 | 37 | 0.6 | 33
COC(=O)c1sccc1NC(=O)Cn1cnc2c1c(=O)n(C)c(=O)n2C | 0 | 0.8 | 3 | 41 | 0.6 | 17
Clc1ccc(CN2CCCCCCC2)cc1 | -1 | nt | 14 | nt | nt | nt
COc1ccccc1NC(=O)CSCc1nc2ccccc2[nH]1 | 2 | nt | 0 | nt | nt | nt
Cc1ccc(N(C(=O)Cn2nnc(-c3ccc(C)o3)n2)C(C(=O)NC2CCCC2)c2ccco2)cc1 (stereo not drawn) | 5 | 0.7 | 3 | 11 | 0.9 | 27
C=CCNC(=S)N/N=C(\C)c1ccccn1 | 12 | 0.7 | -1 | 34 | 0.7 | 27
CCOc1ccc(CCNC(=O)CN(C)S(=O)(=O)c2cccc3nsnc23)cc1OCC | 13 | 0.5 | -6 | 22 | 0.8 | 49
CCOC(=O)N1CCN(C(=O)COc2ccc(S(=O)(=O)NCC(C)C)cc2C)CC1 | 12 | 0.4 | 4 | 18 | 0.8 | 62*
CC1(C)Cc2ccccc2-c2nc(NCCCO)n(-c3ccccc3)c(=O)c21 | 6 | 1 | -1 | 18 | 0.8 | 5
Cn1c(N)c(C(=O)c2cc(-c3ccccn3)nc3ccccc23)c(=O)[nH]c1=O | 17 | 0.8 | 1 | 9 | 0.9 | 20
CCOc1ccc(-c2n[nH]c(C)c2-c2ccccc2OC)c(O)c1 | 9 | 0.8 | -3 | 47 | 0.5 | 20
CCOC(=O)c1sc2ncnc(NCc3ccco3)c2c1C | 6 | 0.6 | 2 | 41 | 0.6 | 38
CCOC(=O)c1c(NC(=O)Cc2cccs2)sc(C(=O)NC2CCCCC2)c1C | nt | 0.3 | nt | 33 | 0.7 | 71*
COc1ccc(S(=O)(=O)Cc2ccc(C(=O)N3CCN(C(=O)c4ccco4)CC3)o2)cc1 | -7 | 0.2 | -1 | 18 | 0.8 | 80*
CNS(=O)(=O)c1cccc(C(=O)OCC(=O)NCc2ccccc2)c1 | -6 | 2.4* | -2 | 13 | 0.9 | -136
Cc1ccc(N(CC(=O)Nc2ccc3c(c2)OCCO3)S(=O)(=O)c2c(C)n[nH]c2C)cc1 | 1 | 0.3 | 0 | 62* | 0.4 | 74*
COc1ccc(OC)c(N/C(C)=C/C(=O)c2ccc(C)o2)c1 | -10 | 1 | 1 | 6 | 0.9 | -5
O=S(=O)(NCc1ccccc1)c1cccc(S(=O)(=O)N2CCOCC2)c1 | -5 | 0.6 | 11 | 64* | 0.4 | 42
Cc1ccc(NC(=O)CN(c2ccccc2F)S(C)(=O)=O)cc1 | -5 | 0.5 | 2 | 76* | 0.2 | 48
COc1cc2c(cc1OC)C(c1ccc(-c3ccc(Cl)c(Cl)c3)o1)=NCC2 | 0 | 0.1 | 1 | 83* | 0.2 | 95*
SMILES | Mac1 fbg inh | CYP2C9 activ | Mac1 fbg enh | CYP2C19 inh | CYP2C19 act | CYP2C9 inh
CCN(CC)S(=O)(=O)c1cccc(-c2nnc(SCCOc3ccccc3C)o2)c1 | 61 | 1.6 | -3 | 90* | 0.1 | -65
COc1ccc(OC)c(NC(=O)C(=O)N/N=C/c2ccccc2[N+](=O)[O-])c1 | nt | 2.2* | nt | 7 | 0.9 | -119
Cc1cccc(N=C2NC(=O)/C(=C3/C(=O)N(C)c4ccccc43)S2)c1C | 15 | 0.1 | -1 | 50* | 0.5 | 93*
CC(C)COP(=O)(c1ccc(N(C)C)cc1)C(O)c1ccncc1 (stereo not drawn) | 44 | 0.4 | -1 | 72* | 0.3 | 58*
CC(=O)OC(C(=O)NCc1ccc2c(c1)OCO2)c1ccccc1Cl (stereo not drawn) | 6 | 0.5 | -4 | 93* | 0.1 | 54*
COC(=O)c1ccc(C2NC(C(=O)O)CS2)cc1 (stereo not drawn) | 0 | 0.6 | -3 | 2 | 1 | 40
CCOC(=O)c1ccc(N2C(=O)C=CC2=O)cc1 | 14 | 1.6 | -4 | -13 | 1.1 | -56
O=S(=O)(Nc1nc2ccccc2s1)c1ccc(Cl)s1 | 74* | 0 | -5 | 65* | 0.3 | 95*
Cc1nn(Cc2ccccc2)c(N)c1-c1ccccc1 | 2 | 0.8 | 4 | 63* | 0.4 | 21
Cc1[nH]n(-c2ccccc2)c(=O)c1-c1ccccc1 | 2 | 0.8 | 1 | 8 | 0.9 | 23
COc1ccc(C(c2nnnn2Cc2cccs2)N2CCN(c3ccc(F)cc3)CC2)cc1OC (stereo not drawn) | -7 | 0.6 | 1 | 19 | 0.8 | 35
COc1ccccc1CNC(=O)c1ccc(NS(=O)(=O)c2c(C)noc2C)cc1 | -17 | 0.2 | -2 | 12 | 0.9 | 78*
O=C(COC(=O)/C=C/c1ccc(OC(F)F)cc1)NCc1cccs1 | -1 | nt | 4 | nt | nt | nt
Cc1nn(-c2ccccc2)c2[nH]c(=O)c(CNc3ccc4c(c3)OCCO4)cc12 | 16 | 0.4 | 1 | 21 | 0.8 | 61*
Cn1c(N2CCCC2)nc2c1c(=O)n(Cc1ccc(F)cc1)c(=O)n2C | 4 | 0.8 | -6 | 5 | 1 | 20
Cc1ccccc1NC(=O)CSc1nc(N2CCCCC2)nc(N2CCCCC2)n1 | nt | 0.9 | nt | 13 | 0.9 | 14
CCOC(=O)c1c(NC(=O)c2ccccc2Br)sc2c1CCc1ccccc1-2 | -34 | 0.8 | -2 | 8 | 0.9 | 24
N#Cc1c(NCCO)nc(NCc2ccccc2)c2c1CCN(Cc1ccccc1)C2 | 11 | 0.1 | -2 | 26 | 0.7 | 94*
COCCn1c(SCC(=O)N2CCC(C)CC2)nc2ccccc2c1=O | 5 | 0.6 | 2 | 44 | 0.6 | 39
CCc1[nH]nc2c1C(C(C)C)C(C#N)=C(N)O2 (stereo not drawn) | 75 | 0.7 | 0 | 75* | 0.3 | 32
Cc1ccc(NC(=S)NNC(=O)c2nn(C)cc2Cl)cc1 | nt | 0.9 | nt | 41 | 0.6 | 9
Cc1nnc(NC(=O)C2COc3ccccc3O2)s1 (stereo not drawn) | -6 | 0.1 | 0 | 45 | 0.5 | 86*
COc1ccc(NC(=O)c2ccccc2NC(=O)CSc2ccc(Cl)cc2)cc1 | -55 | 0.4 | 23 | 62* | 0.4 | 62*
Cn1nnnc1SCCNCc1cccc2ccccc12 | 0 | 0.8 | 0 | 86* | 0.1 | 15
CCOC(=O)c1cc2occc2n1CC(=O)N1CCOCC1 | 18 | 1.1 | 0 | 9 | 0.9 | -11

Screening results deposited in PubChem by Sanford-Burnham Center for Chemical Genomics.
